The source of these data is ChEMBL document CHEMBL3988442, “University of Dundee, Small-Polar-MMV Screening Library” (2021).

Among all 48,000 compounds or so, about 13,000 (27%) showed an effect of 50% or more. This is one part of the list.

The assay concerns Wolbachia pipientis. Description: Anti-Wolbachia Cell-Based Screen. Also noted: scale not given: in the data most compounds retested in dose-response had high values. Type of assay: functional. The settings on record: 5 µM.
On to `CC(C)c1cc(C(=O)NCC(O)C2CCOCC2)nn1C(C)(C)C` (configuration not stated), for which the “Percent Effect” value is reported as -4.207%. The result for `CN1CC2(CCN(C(=O)Cc3ccc(O)c(F)c3)CC2)CC1=O` reads -5.557%.

Turning to `Cc1ccccc1C1CCCN1Cc1ccc(S(=O)(=O)N(C)C)o1` (configuration not stated), the “Percent Effect” value is 160.2%. The result for `O=S1(=O)NC2(CCCN(CCc3ccccc3)C2)COc2ccccc21` (configuration not stated) reads 103.7%. As to `O=C1CN(Cc2cn(CC3CCCN(C4CCSCC4)C3)nn2)CCN1` (configuration not stated), the “Percent Effect” value is -21.26%. The result for `CC(C)N1CCOC[C@H]1c1nc(C(C)(C)C)c[nH]1` reads -12.91%; that for `O=C(NCc1ccccc1CN1CCOCC1)c1ccc(Br)cc1F`, -0.3449%. Regarding `Cc1ccc(NC2CCN(C(=O)C(C(C)C)n3cncn3)CC2)nn1` (configuration not stated), the “Percent Effect” value is listed as 114.7%. The result for `Cc1cc(NC(=O)CCN2CCn3c(C)nnc3C2)no1` reads -12.27%; that for `O=S(=O)(NCC1(O)CCOc2ccccc21)c1ccc(Br)s1` (configuration not stated), -8.06%; that for `NCC1Cc2cc(-c3nccc(N4CCC(O)CC4)n3)cc(Cl)c2O1` (configuration not stated), -10.94%. On to `O=C(O)C(F)(F)F.O=C(c1ccccn1)N1CCC2(CC1)C(=O)Nc1ccccc12`, for which the “Percent Effect” value turned out to be -9.696%.

Take `Cc1nnc(NC(=O)CN2CCCC2c2noc(C3CC3)n2)s1` (configuration not stated): the “Percent Effect” value is recorded as -18.02%.

Take `CCNc1ncc(C(=O)NCc2csc(-c3ncccn3)n2)cn1`: the “Percent Effect” value is given as -30.13%. As to `Brc1ccc2[nH]c3c(c2c1)CCCC3c1nn[nH]n1` (configuration not stated), the “Percent Effect” value was found to be 153.1%. The result for `CCCc1nc(CN(C)CC2CCN(CCO)CC2)no1` reads -5.007%; that for `Cn1cnc2c1CCN(Cc1csc(-c3ccsc3)n1)C2`, 1.661%. The result for `O=C(NCCC(O)c1ccco1)c1ccccc1Br` (configuration not stated) reads 14.27%; that for `CC(C)c1nccn1C1CCCN(C(=O)c2cn3cccnc3n2)C1` (configuration not stated), 106.5%.

As to `CCN(CC(=O)NC)S(=O)(=O)N1CCCCC1`, the “Percent Effect” value is on record as 6.131%. Turning to `N#Cc1cccc(N2CCCC3(CN(C(=O)NC4CC4)CCO3)C2)c1` (configuration not stated), the “Percent Effect” value was 4.321%. Consider `Cc1cnn(-c2ccc(S(N)(=O)=O)cc2F)c1`, for which the “Percent Effect” value turned out to be -6.422%. In the case of `CCNC(=O)N1CCC(=Cc2ccccc2)CC1`, the “Percent Effect” value was found to be 6.266%. For `CCCc1cc(C(=O)NCCn2nc3ccccn3c2=O)[nH]n1`, the “Percent Effect” value was 0.6756%.

Consider `CC(C)c1noc(CCNC(=O)NCC2Cc3ccccc3O2)n1` (configuration not stated), for which the “Percent Effect” value is listed as 104.8%. In the case of `CCN1CC[C@@]2(C(=O)N3CCOCC3)CCN(C(=O)CC(C)C)CC[C@@H]12.O=C(O)C(F)(F)F`, the “Percent Effect” value is -11.51%. For `NC(=O)c1cccc(C2CCN(c3ncccn3)CC2)n1`, the “Percent Effect” value is listed as 105.7%. Next, `CCCc1cc(C(=O)Nc2nc(SC)ns2)[nH]n1`: -43.27%. Turning to `CCOCC1CN(C(=O)c2ccncc2)Cc2nn(C)cc21.O=C(O)C(F)(F)F` (configuration not stated), the “Percent Effect” value amounted to -7.804%.

Regarding `CCCNC(=O)NCc1ccccc1NS(=O)(=O)c1ccccc1`, the “Percent Effect” value is 1.164%. For the molecule `CCc1nc(CC)n(CC(=O)N(C)CC(F)(F)F)n1`, the “Percent Effect” value is listed as 0.1098%.

For the molecule `CN1CCCCC[C@@H]2[C@@H]1[C@H](c1ccccc1)CN2C(=O)c1cccnc1`, the “Percent Effect” value turned out to be 98.96%. Next, `CC(C)(C)c1cc(CN2CCOC(CCc3ccccc3)C2)n[nH]1` (configuration not stated): 14.18%; `c1coc(CNc2nnc(Cc3ccsc3)o2)c1`: -2.731%. Next, `CN1CCC(c2cccc(CCC(=O)NCC(N)=O)n2)CC1`: 102.3%.

In the case of `COc1ccc(CNC(=O)c2ccc(Br)cn2)cc1`, the “Percent Effect” value is recorded as -6.814%.

Take `Cc1nnc(SCCNC(=O)CC2CCc3ccccc32)s1` (configuration not stated): the “Percent Effect” value worked out at -7.078%. As for `Cc1cccc(CN2CCO[C@H]3[C@@H](OCc4ccncc4)CC[C@@H]32)n1.O=C(O)C(F)(F)F.O=C(O)C(F)(F)F.O=C(O)C(F)(F)F`, the “Percent Effect” value was found to be 103.5%. As to `CCn1c(CNC(=O)c2ccc(N(C)C)nc2)nc2ccccc21`, the “Percent Effect” value worked out at 8.635%. Take `CCc1nnc(C(C)N2CCC(NC(=O)C3CCCCC3)CC2)o1` (configuration not stated): the “Percent Effect” value is given as 111.1%. As to `O=c1oc(-c2cccs2)nn1CC(O)c1ccccc1` (configuration not stated), the “Percent Effect” value was 2.258%. Take `CN(C)Cc1cc(C2CCN(C(=O)C3CCCNC3)CC2)nn1C.Cl` (configuration not stated): the “Percent Effect” value was 84.37%. Regarding `CCN(CC1CN(CCc2ccccn2)CCO1)c1cccnn1` (configuration not stated), the “Percent Effect” value is -0.8374%. As to `O=C(c1ccco1)N1CCC(CSCc2ccco2)CC1`, the “Percent Effect” value stood at -5.267%. In the case of `Cc1cnc2n(c1=O)C(CC(=O)NCc1cc(-c3cccs3)on1)CS2` (configuration not stated), the “Percent Effect” value is recorded as -18.75%. Next, `CN1CCN(Cc2ccncc2)C(=O)C12CCN(c1nccs1)CC2.O=C(O)C(F)(F)F.O=C(O)C(F)(F)F`: -19.3%; `CN(C)Cc1nn(C)c2c1CN(C(=O)Nc1cccc(F)c1)C2`: -15.2%; `O=C(CNC(=O)c1ccoc1)NCCOc1ccc2c(c1)CCC2`: 14.09%. Turning to `CC(C)C(C)(C#N)NC(=O)Cn1cc(-c2ccccc2)cn1` (configuration not stated), the “Percent Effect” value was -4.052%. As for `COc1ccc2[nH]nc(CN3CCN(Cc4cccc(F)c4)CC3)c2c1`, the “Percent Effect” value is recorded as -9.903%. In the case of `CC1(c2[nH]ncc2C(N)=O)CCN(c2ncccn2)CC1`, the “Percent Effect” value is on record as 105.4%. Regarding `Cc1nc(C)n(CC2CCCN(c3ccc(C#N)cn3)C2)n1` (configuration not stated), the “Percent Effect” value was determined as 123%. Next, `Cn1ccc(C(=O)N2CCC(c3cc(CCO)n(C)n3)C2)n1` (configuration not stated): 79.61%. Regarding `CCC1(c2ccc(NS(=O)(=O)N(C)C)cc2)CCC(=O)NC1=O` (configuration not stated), the “Percent Effect” value is listed as 138.3%. Regarding `Cc1cc(C)n(Cc2ccc(-c3noc(C(=O)NC[C@@H](C)O)n3)cc2)n1`, the “Percent Effect” value stood at 107.8%.

As to `CCn1nc(C)c(-c2cncn2CCN(C)C2CCCC2)c1C.Cl`, the “Percent Effect” value is 94.51%. The result for `CC(=O)N1CCC(c2nnc3ccc(C(=O)NCCN(C)C)cn23)C1` (configuration not stated) reads -5.924%. Next, `COCCOc1ncccc1-c1noc([C@@H]2CCCN2C2CCC2)n1`: -10.03%; `Cc1ccc(OCC(=O)NC2(C#N)CCSCC2)cc1C`: -7.391%; `O=C(CCSc1ccc(F)cc1)NS(=O)(=O)c1ccc2c(c1)OCCO2`: 5.18%. As to `O=C(CN1CCCC(CO)C1)NCCOc1cccc(Cl)c1` (configuration not stated), the “Percent Effect” value is 0.8563%. The result for `Cc1cc(C(C)NC(=O)N2CCC(n3cncn3)CC2)c(C)s1` (configuration not stated) reads 2.137%; that for `N#CCCn1nc(C(F)(F)F)c2c1CCC2`, 109.3%. Next, `COC(=O)N1CC[C@@]2(C1)[C@H](OC)CN(c1ccccc1)S2(=O)=O`: 101.1%. On to `CCn1ccnc1CN(C)C1CCCN(Cc2ccccc2F)C1` (configuration not stated), for which the “Percent Effect” value is reported as -12.96%. Next, `CN1CC(Nc2nc3c(cnn3C(C)(C)C)c(=O)[nH]2)CCC1=O` (configuration not stated): 10.78%; `O=C(O)C(c1ccc2c(c1)OCCO2)N1CCC(N2CCOCC2)CC1` (configuration not stated): 10.3%; `COc1cccc(C2(NC(=O)CCNC(C)=O)CC2)c1`: -8.972%. The result for `CCOCCn1nc(C)cc1C(=O)N1CCOCC(CO)C1` (configuration not stated) reads -4.092%; that for `COc1ccc(F)c(-c2cc(O)nc(N)n2)c1`, -16.24%; that for `Cn1cc(CN2CCC(F)(F)C3(CCN(c4ncc(F)cn4)C3)C2)cn1.O=C(O)C(F)(F)F` (configuration not stated), 107.8%. The result for `Cc1noc(C)c1CN1CCCC2(CCN(C(=O)N3CCOCC3)C2)C1` (configuration not stated) reads 105.6%. Consider `CN(Cc1ccc(C2CC(=O)Nc3cc4[nH]ncc4cc32)o1)S(C)(=O)=O` (configuration not stated), for which the “Percent Effect” value turned out to be 6.583%. Next, `CC1CCc2nc(O)c(C(=O)NCCN(C)C)cc2C1` (configuration not stated): 7.628%; `CC(CNC(=O)c1ccon1)Oc1cccc(Br)c1` (configuration not stated): -16.92%. Consider `CCC(NC(=O)CCNC(=O)c1ccccc1F)c1cc(C)ccn1` (configuration not stated), for which the “Percent Effect” value was -12.53%. In the case of `CC(C)NC(=O)N1CCN(S(=O)(=O)C2CC2)CC2(CC(=O)N(C)C2)C1` (configuration not stated), the “Percent Effect” value was determined as -16.72%. Next, `COc1ccc(C(=O)N(C)Cc2cccc(C#N)c2)c(OC)c1OC`: 5.74%; `COc1ccncc1NCc1ccsc1`: 15.23%; `Cc1ccc(C(NC(=O)Cn2cc(C3CC3)nn2)C2CC2)cc1` (configuration not stated): -17.63%. Next, `O=C(NC1CCCN(CCCc2ccccc2)C1)c1ccncc1` (configuration not stated): 84.08%. With `CN(C)c1ncc(-c2ccc(C(N)=O)cc2)c(C2CNCCO2)n1` (configuration not stated), the “Percent Effect” value amounted to 99.82%. Next, `CCOCC(=O)Nc1cc(-n2nnnc2C2CC2)ccc1F`: -4.453%; `CNC(=O)CN1CCC(CN(C)Cc2ccc(C)cc2C)CC1`: 95.31%.

`CCn1cc(NC(=O)NCC(C)O)cn1` (configuration not stated): the “Percent Effect” value was -13.78%. Consider `CC1CN(c2cc(CNCc3cccc4c3OCCO4)ccn2)CCO1` (configuration not stated), for which the “Percent Effect” value is reported as -31.92%.

Turning to `O=S(=O)(CCCn1cncn1)Cc1ccccc1Cl`, the “Percent Effect” value is -3.419%.

For the molecule `CC(C)CN1CCCC2(CCN(C(=O)c3cnccn3)C2)C1` (configuration not stated), the “Percent Effect” value is given as -16.61%. The result for `CC1COCCN1C(=O)c1ccc(=O)n(CCOc2ccccc2)n1` (configuration not stated) reads -6.742%; that for `O=C(O)C(F)(F)F.O=C1CC2(CCN(CC3CC3)C2)CN1c1cccc(F)c1` (configuration not stated), -1.195%; that for `O=C(CCC1CCCC1)N1C[C@H]2CC[C@@H]1CN(Cc1ccncc1)C2`, 3.308%. For the molecule `CCOc1ccccc1NC(=O)NCc1ccoc1`, the “Percent Effect” value is given as 6.288%. With `Cc1ncnc2c1CCN(C(=O)c1ccnnc1)CC2`, the “Percent Effect” value is given as -1.373%. The result for `Cc1ccc(Sc2ccc(N3CCCC(C(=O)O)C3)nn2)cc1` (configuration not stated) reads -25.21%. Next, `CCN(CC)CC(=O)N1CCN(CCc2ccncc2)CC1`: -8.418%; `Cn1cccc(NC(=O)N2CCC(COCc3ccccc3)C2)c1=O` (configuration not stated): 7.256%; `Cc1cc(-c2cnn(CCNC(=O)CCn3cccn3)c2C2CC2)on1`: 139.3%. Turning to `O=C(NCCNc1ncccn1)NCc1cccc(OC(F)F)c1`, the “Percent Effect” value is reported as -1.067%.

Turning to `CCNC(=O)NCc1ccccc1NS(=O)(=O)c1ccccc1`, the “Percent Effect” value is given as 26.47%. Next, `Cc1noc(C)c1CNC[C@@]1(COc2cccnc2)C[C@@H](O)[C@@H](O)C1.Cl.Cl`: -8.065%; `CCc1cc(CN(C)C(=O)CN2CC3(CCNCC3)OC2=O)on1`: 3.162%; `CC(c1nc(C2CC2)no1)N1CCC(NS(=O)(=O)c2cccs2)CC1` (configuration not stated): 7.931%.
